cardiac RTF act: increases calcium sensitivity of human cardiac regulated thin filaments; activation, % at 7.2 µM; actives 0.24% (n = 340,000); P19429+P45379; IANBD-labeled TnC RTF fluorescence at EC20 calcium; 0% EC20 calcium, 100% full calcium;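 active means activation above the mean over all tested compounds plus 3 SD, cut at about 30% in these data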;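 further: rise in fluorescence read as greater calcium sensitivity of cardiac thin filaments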
TMEM16A inh: mouse TMEM16A channel inhibition, primary screen. normalized B-score (activity score, 25-100; higher = stronger inhibition) at 10 µM. HEK293 TMEM16A/YFP iodide influx fluorescence, ionomycin. actives 1.2% (n = 310,000). Q8BHY3;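 active means ratio plate-corrected score three or more library SD toward inhibition, starting fluorescence score within five deviations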;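 further: score derived from kinetic fluorescence span divided by baseline fluorescence per well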
Target sequence (Q8BHY3 whole entry, looked up): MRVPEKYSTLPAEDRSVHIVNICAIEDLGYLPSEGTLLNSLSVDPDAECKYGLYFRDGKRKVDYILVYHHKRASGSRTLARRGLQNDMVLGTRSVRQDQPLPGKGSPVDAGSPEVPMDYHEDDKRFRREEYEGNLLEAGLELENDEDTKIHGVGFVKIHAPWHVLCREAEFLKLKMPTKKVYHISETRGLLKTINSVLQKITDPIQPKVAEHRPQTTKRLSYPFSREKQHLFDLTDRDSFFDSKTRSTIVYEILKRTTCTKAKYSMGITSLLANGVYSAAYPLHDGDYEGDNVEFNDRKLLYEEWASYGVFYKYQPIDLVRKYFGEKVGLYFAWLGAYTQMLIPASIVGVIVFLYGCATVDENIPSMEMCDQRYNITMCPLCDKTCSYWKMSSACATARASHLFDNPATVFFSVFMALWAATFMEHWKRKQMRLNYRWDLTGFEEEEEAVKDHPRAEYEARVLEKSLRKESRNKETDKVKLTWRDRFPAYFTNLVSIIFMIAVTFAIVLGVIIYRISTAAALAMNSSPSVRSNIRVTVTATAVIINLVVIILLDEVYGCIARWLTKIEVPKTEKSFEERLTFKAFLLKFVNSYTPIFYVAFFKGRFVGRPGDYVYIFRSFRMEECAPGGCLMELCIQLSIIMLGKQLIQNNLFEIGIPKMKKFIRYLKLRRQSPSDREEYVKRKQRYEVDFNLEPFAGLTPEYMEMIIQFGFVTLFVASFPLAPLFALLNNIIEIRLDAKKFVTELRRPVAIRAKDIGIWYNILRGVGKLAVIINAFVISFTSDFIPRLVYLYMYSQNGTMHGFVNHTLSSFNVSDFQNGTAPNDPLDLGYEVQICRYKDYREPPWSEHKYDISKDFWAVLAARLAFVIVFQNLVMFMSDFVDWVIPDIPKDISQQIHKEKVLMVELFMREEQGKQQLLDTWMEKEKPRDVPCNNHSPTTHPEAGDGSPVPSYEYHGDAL
CRFR2-BP antag: CRF-BP/CRF-R2 complex antagonism. actives 0.59% (n = 350,000). AID 588475. HEK293 CRF-R2/CRF-BP, CRF-induced calcium fluorescence. inhibition, % at 11.8 µM;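 active means inhibition of the ligand-induced calcium signal above about 50% at the single tested concentration, limit read from the data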
ANO1 activ: activators or potentiators of mouse TMEM16A chloride channel. Q8BHY3. HEK293 TMEM16A/YFP-H148Q/I152L, iodide quench fluorescence; active compounds read low. B-score at 10 µM. actives 0.3% (n = 340,000). AID 623877;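 active means fluorescence-ratio B-score plate-corrected deviation score at least 3 library SD below zero, with starting fluorescence score within 5 deviations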;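 further: channel opened by trigger with iodide after compound preincubation; score built on the fluorescence ratio of max minus min over baseline; more negative score means more quench and so TMEM16A activation or potentiation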
CRFBP-R2 agonist: agonists of human CRF-binding protein/CRF-R2 receptor complex; actives 0.46% (n = 350,000); AID 588473; HEK293 CRF-R2/CRF-BP, calcium dye fluorescence (FLIPR); percent of saturating CRF peptide response; activation, % at 13.2 µM;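 active means activation of at least 50%, plus an integration ratio under a set limit after plate pattern correction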
RTF Ca sens inh: cardiac RTF calcium desensitization. P19429+P45379. IANBD-labeled cardiac RTF, Ca2+ fluorescence. inhibition, % at 7.15 µM. actives 0.12% (n = 340,000);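 active means inhibition above the mean inhibition of all tested compounds plus 3 SD, cut at about 17% in these data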;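 further: assay run at fixed EC70 calcium of 1.6 mM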
Of the large screens only hits and unclear results are named; the others gave an inactive call. This is a sample that favours compounds with a hit; in the whole collection about 2.4% have one here.

CCN(Cc1ccccc1)c1c(C(=O)O)cnc2c1cnn2C	ANO1 activ -4.8 (no result: cardiac RTF act, RTF Ca sens inh)
O=C(N/N=C/c1ccc(Cl)cc1Cl)c1ccncc1	none
O=C(Nc1cccc([N+](=O)[O-])c1)c1cccc(C(=O)Nc2cccc([N+](=O)[O-])c2)c1	none
O=C(O)c1ccc(N/N=C/C=C/c2ccc([N+](=O)[O-])o2)cc1	none
CCN(C(=O)c1cnc(N2CCN(c3ncccn3)CC2)c2ccccc12)c1cccc(Cl)c1	TMEM16A inh 100
O=C(Nc1cccc2c1[nH]c(=O)c1ccccc12)C(F)(F)F	none (no result: cardiac RTF act, TMEM16A inh, ANO1 activ, RTF Ca sens inh)
CC1(C(=O)CSc2nc3ccccc3s2)CCC(=O)O1 (stereo not drawn)	TMEM16A inh 100
CCN(CC)C(=O)[C@H]1C[C@H](CC(=O)NC/C=C(\C)CCC=C(C)C)C(=O)N2CCc3c([nH]c4cc(CCC(=O)N(C)C)ccc34)[C@]12C	CRFR2-BP antag 67 (no result: TMEM16A inh, ANO1 activ)
COc1ncnc2c1ncn2CCCN(CCCc1ccccc1)CCCn1cnc2c(OC)ncnc21	none (no result: cardiac RTF act, TMEM16A inh, ANO1 activ, RTF Ca sens inh)
CC(C)CNC(=O)C(=O)NNC(=O)c1ccco1	none (no result: cardiac RTF act, RTF Ca sens inh)
CCN(CC)c1ccc2c(C)c(Cl)c(=O)oc2c1	none
O=C(c1ccc(N2C(=O)c3ccccc3C2=O)cc1)N1CCN(S(=O)(=O)c2ccccc2F)CC1	none (no result: cardiac RTF act, TMEM16A inh, ANO1 activ, RTF Ca sens inh)
CC(C)(C)C1CCC2(CC1)C(C#N)=C(SCC(=O)NC1CCCCC1)NC(=O)C2C#N (stereo not drawn)	TMEM16A inh 100
Cn1cc(C2=C(c3ccc(Cl)cc3Cl)C(=O)NC2=O)c2ccccc21	cardiac RTF act 47.3, CRFBP-R2 agonist 144.2
CCOc1ccccc1N1CCN(C(=O)CCNS(=O)(=O)c2ccccc2F)CC1	none
c1nnc(NC2=NCCC2)s1	none
O=[N+]([O-])c1cccnc1Sc1n[nH]c(-c2ccc(Cl)cc2)n1	none
CC1(O)c2ccccc2C(=O)N1CCc1ccccc1F (stereo not drawn)	CRFR2-BP antag 59
Cc1cccc(N=Cc2c(O)cc(C)oc2=O)c1	none
Cc1ccc(CN2CC(C(=O)NCCCSc3ccccc3)CC2=O)cc1 (stereo not drawn)	CRFR2-BP antag 56
CC[C@@H]1CCCCc2ccccc2[C@H](C(=O)C[C@H](O)CC(C)=O)OC1=O	CRFR2-BP antag 51 (no result: TMEM16A inh)
COC(=O)CC1SC(=O)NC1=Nc1ccc(OC)cc1 (stereo not drawn)	CRFR2-BP antag 73
O=[N+]([O-])c1ccc(CN2CCN(c3ccc(Cl)cc3)CC2)o1	none
O=Cc1ccc(-c2ccccc2C(=O)O)o1	none
CNc1nc(N(C)C)nc(N(C)C)n1	CRFBP-R2 agonist 72
C/C(=C\c1ccccc1)CN1CCC(C(=O)N2CCCCC2)CC1	CRFR2-BP antag 96
COc1cccc(-n2c(C)c(C(C)=O)c(C(C)=O)c2C)c1	ANO1 activ -13
CN(C)C=Nc1c(Br)cc(Br)c2nonc12	cardiac RTF act 32, CRFBP-R2 agonist 109
CCCCOc1ccc(C(=O)Nc2ccc(OCC(=O)N3CCOCC3)cc2)cc1	none
COc1ccccc1N(CC(=O)NCCSCc1ccccc1)S(=O)(=O)c1ccc(C)cc1	TMEM16A inh 25
COc1ccc(OC)c2c1sc(=NC(=O)C1COc3ccccc3O1)n2C (stereo not drawn)	CRFR2-BP antag 82
NS(=O)(=O)c1ccc(-c2ccc(/C=C3\C(=O)Nc4ccccc43)o2)cc1	none (no result: cardiac RTF act, CRFR2-BP antag, ANO1 activ, CRFBP-R2 agonist, RTF Ca sens inh)
COc1cc(/C=C2\C(=O)ON=C2c2ccc(Cl)cc2)ccc1O	ANO1 activ -5.9 (no result: cardiac RTF act, RTF Ca sens inh)
N#Cc1c(-c2ccccc2)nc2n1CCS2	none
O=C(CSc1nc2ccccc2n1CCc1ccccc1)NC1CCS(=O)(=O)C1 (stereo not drawn)	CRFR2-BP antag 60
Cc1ccc(C(=O)Nc2ccc(Br)c(C(F)(F)F)c2)cc1	TMEM16A inh 100
Cc1ccc(-n2c(-c3ccc(Br)cc3)c[n+]3c2CCc2ccc4cccnc4c2-3)cc1	TMEM16A inh 100
CCN(CC)c1ccc(C=Nc2ccc(N(C)C)cc2)c(O)c1	CRFBP-R2 agonist 51
Cc1ccccc1-c1cccc([C@@H]2C[C@H]3[C@H](CON3C)CN2Cc2cc(Cl)cc(Cl)c2)c1	none (no result: TMEM16A inh, ANO1 activ)
O=C(O)c1ccccc1-c1ccc(/C=c2\sc3nc4cc(Br)cnc4n3c2=O)o1	CRFBP-R2 agonist 157, RTF Ca sens inh 55
CCCCCC(=O)Nc1ccc(S(=O)(=O)Nc2nccc(C)n2)cc1	none
CCCP(=O)(CC(=O)N(CC)CC)c1ccccc1 (stereo not drawn)	CRFR2-BP antag 58
COC(=O)c1scc(C)c1NC(=O)C(Cl)c1ccccc1 (stereo not drawn)	none
CCOc1ccc(S(=O)(=O)N2CN(c3cccc(C(C)=O)c3)c3nc4ccccc4nc32)cc1	CRFR2-BP antag 52 (no result: TMEM16A inh)
CN1C/C(=C/c2ccncc2)C(=O)/C(=C/c2ccncc2)C1	none
COc1ccc(S(=O)(=O)N(C)CC(=O)N2CCCC2)cc1OC	none
O=C(NCc1ccc2c(c1)OCO2)C1CCN(S(=O)(=O)c2ccc(Br)s2)CC1	ANO1 activ -6.9
c1ccc(-c2nc(-c3ccccn3)no2)cc1	none
O=C(Nc1ccc(OC(F)(F)F)cc1)Oc1ccccc1N1CCCCC1	none (no result: cardiac RTF act, RTF Ca sens inh)
Cc1ccc2c(COC(=O)CC3Sc4ccccc4NC3=O)cc(=O)oc2c1C (stereo not drawn)	none
Oc1[nH]c2ccccc2c1N=Nc1ccccc1Cl	cardiac RTF act 65, CRFBP-R2 agonist 124 (no result: TMEM16A inh)
CCCN(S(=O)(=O)c1ccc(OCC)cc1)S(=O)(=O)c1cccs1	none
COc1ccc(-c2nc(CN3CCC(C(=O)NCC4CCCO4)CC3)c(C)o2)cc1OC (stereo not drawn)	none
COc1ccc(C2c3ccc(O)cc3Oc3ncn(Cc4ccccc4)c(=N)c32)cc1OC (stereo not drawn)	cardiac RTF act 44
Cc1ccc2nc(/C(C#N)=C/c3ccc(-c4ccccc4C(=O)O)o3)[nH]c2c1	CRFBP-R2 agonist 65.3
CC(C)CCN1C(=O)c2ccc(C(=O)Nc3ccc(O)cc3C(=O)O)cc2C1=O	none
COC(=O)C(C)Sc1nnc(-c2ccncc2)o1 (stereo not drawn)	none
O=C(O)Cc1ccc2oc(-c3cccnc3)nc2c1	none
O=C(Nc1ccc(Cl)cc1)Nc1ccccc1NS(=O)(=O)c1cccs1	TMEM16A inh 100
CCOC(=O)CSc1cc(CS(C)(=O)=O)nc(-c2ccccn2)n1	ANO1 activ -6.6
CCOC(=O)C1=C(C2=CCCCC2)c2ccc(OC)cc2N(S(=O)(=O)C(F)(F)F)C1C(=O)OCC (stereo not drawn)	none (no result: TMEM16A inh)
